The results in this text go back to PubChem BioAssay (NCI).

Each structure is given as a SMILES string. Several values for one entry are separate records, joined by “and”; a condition that tells them apart may be missing. Equal entries are not always repeated. The panel holds about 83,000 compounds, 20% with a hit somewhere; the sample as a whole holds those more often.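 48-hour exposure, single concentration, 96-well plates; percent growth endpoint where 0 means no net growth. Active: below 10.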 A number with no mark means an inactive call. Activity calls are given as the source filed them.

The test system of the first assay is NCI-H226 lung. The assay is described as follows: NCI-60 one-dose screen, 48 h (100 = growth as untreated, 0 = no growth, -100 = all killed). Conditions: 10 µM unless noted.
On to `Cc1ccc(NC(=O)c2ccc(CN3CCN(C)CC3)cc2)cc1Nc1nccc(-c2cccnc2)n1`, for which the growth was 89.4% and 78.2%. For the compound `C=C1C(=O)O[C@H]2[C@H]1CC/C(COC(=O)NCCCCNC(=O)OC/C1=C/CC[C@@]3(C)O[C@H]3[C@H]3OC(=O)C(=C)[C@@H]3CC1)=C\CC[C@@]1(C)O[C@@H]21`, the growth is 53.2%. As to `C[C@@H]1O[C@@H](O[C@H]2[C@@H](OC(=O)[C@]34CCC(C)(C)C[C@H]3C3=CC[C@@H]5[C@@]6(C)C[C@H](O)[C@H](O[C@@H]7O[C@H](CO)[C@@H](O)[C@H](O)[C@H]7O)[C@@](C)(CO)[C@@H]6CC[C@@]5(C)[C@]3(C)C[C@H]4O)OC[C@@H](O)[C@@H]2O)[C@H](O)[C@H](O[C@@H]2OC[C@@H](O)[C@H](O[C@@H]3OC[C@](O)(CO)[C@H]3O[C@@H]3OC[C@@H](O)[C@H](O)[C@H]3O)[C@H]2O)[C@H]1O[C@@H]1OC[C@](O)(CO)[C@H]1O`, the growth is 99.2%. Consider `NC(=O)c1c(NC(=O)/C=C/c2cccs2)sc2c1CCC(=O)C2`, for which the growth was 68.5%.

Turning to `CC1=CC(C)(C)NC(=S)N1c1ccc(Cl)cc1`, the growth was 99% and 103%. As to `Cc1cc(N2CCCCC2)nc(NCc2cc(Nc3ccnc4cc(Cl)ccc34)ccc2F)n1`, the growth was 68.2%. Turning to `CCCCCCCC/C=C\CCCCCCCCOc1ccccc1CC(=O)NCC[N+]1(C)CCOCC1`, the growth is 62.3%. As for `COc1nc2ccc(C)cc2cc1/C=[N+](\[O-])c1ccccc1`, the growth is 73.6%.

The next assay relates to NCI-H322M lung. Described as above. The settings on record: 10 µM unless noted.
`O=C(O)C1C2CCC1C(O)C2` (configuration not stated): the growth is 115% and 97.6%. On to `CC1=C2[C@@H](CC1)[C@]1(C)O[C@@](C3CC3)(C[C@H]1OC(=O)CO)[C@H]2OC(=O)/C=C/c1ccccc1`, for which the growth is 82.2%. With `CON1CCC[C@]2(C)[C@H]3CC[C@@H]4[C@H]5[C@@H](O)C(C)(C)CC[C@]5(CO)CC[C@@]4(C)[C@]3(C)CC[C@H]2C1(C)C`, the growth is 109%. Take `O=C(Nc1ccccc1C(=O)N/N=C(\c1ccccc1)c1ccccn1)c1ccccc1`: the growth was 29.1%.

Regarding `CNC(=O)c1cc(Oc2ccc3nc(NC(=O)Nc4ccc(C(F)(F)F)cc4)sc3c2)ccn1`, the growth was 80.5%.

On to `COc1cc(CO)cc2cc3ccccc3nc12`, for which the growth was 115%. For `Cc1ccc(S(=O)(=O)OC[C@@]2(C)CC[C@]3(C)CC[C@]4(C)C(=CC[C@@H]5[C@@]6(C)CCCNC(C)(C)[C@@H]6CC[C@]54C)[C@@H]3C2)cc1`, the growth is -87.4% (active). For `O=C1C(c2c[nH]c3ccccc23)=C(c2coc3cc(Br)ccc23)C(=O)N1O`, the growth is 97.1%. With `Cc1ccc(Cc2cnc(NC(=O)c3cc(C)oc3C)s2)cc1`, the growth was 70.8%. On to `CN(Cc1ccccc1)c1nc(Cl)c(C2CC(c3ccc4c(c3)OCO4)=NN2c2cc(Cl)cc(Cl)c2)s1` (configuration not stated), for which the growth was 99.9%. For `COc1ccc(/C=C/C(=O)c2cc3c(N)c(C(=O)Nc4ccccc4Cl)sc3nc2C)cc1`, the growth is 62.3%. Consider `COc1ccc(/C=N/NC(=O)CN2CCN(c3cc4c(cc3F)c(=O)c(C(=O)O)cn4C3CC3)CC2)cc1O`, for which the growth is 102%. The same measure, in the same setting: under `COc1ccc(-c2csc(NC(=O)CN3CCN(CCO)CC3)n2)cc1NS(=O)(=O)c1cccc2c(N(C)C)cccc12` stands 89.9%. Still for that read-out and setting: with `COc1cccc(NC(=O)c2sc3nc(C)c(C(O)c4ccccc4)cc3c2N)c1` (configuration not stated) the figure was 49.7%; with `COc1ccc(N2CCN(S(=O)(=O)c3oc(-c4ccccc4)nc3C#N)CC2)cc1`, 97.6%; with `O=S(=O)(O)c1ccc(N=Nc2ccc(N=Nc3cccc4ccccc34)c(S(=O)(=O)O)c2)cc1`, 102%. Take `O=C1/C(=C/c2ccc(F)c(F)c2)CN(C(=O)C(Cl)Cl)C/C1=C\c1ccc(F)c(F)c1`: the growth is -86% (active).

Turning to `O=S(=O)(Nc1cc(Sc2cccc3cccnc23)c(O)c2ccccc12)c1ccc(F)cc1`, the growth is 31.7%. As to `COc1cc(Cl)cc(-c2nn(C(=O)NS(=O)(=O)c3ccc(Cl)cc3)cc2-c2ccncc2)c1`, the growth was 96.5%. On the same count and under the same terms, under `CCN1CCN(CC(=O)Nc2nc3ccc(NCc4ccc(C)cc4)cc3s2)CC1` stands 87.6%; under `COc1cc(-c2nc(SCCC(C)C)nc(Nc3ccc(F)cc3)c2C#N)cc(OC)c1OC`, 63.2%. Take `O=C(/C=C/c1ccc([N+](=O)[O-])cc1)c1ccccc1`: the growth was 102%. As to `COc1cc(-c2nn(-c3cccc(NC(=O)CCN4CCN(C)CC4)c3)cc2-c2ccncc2)ccc1Cl`, the growth was 37.5%. Regarding `N#CC(Cc1cccc2ccccc12)c1cc2ccccc2[nH]1` (configuration not stated), the growth is 84.8%. For the compound `C#CCOCC1CN(C)C(=O)O1` (configuration not stated), the growth was 114%. Take `Cc1ccc(/C=C/c2c(C(=O)/C=C/c3ccccc3)c(C)nc3ccccc23)cc1`: the growth is 46.8%. Consider `Cc1ccc(-c2nc(C#N)c(S(=O)(=O)N(C)C)o2)cc1`, for which the growth is 91.1%.

As to `O=C(Nc1ncc(Cc2cccc(C(F)(F)F)c2)s1)c1ccc(-n2cnnn2)cc1`, the growth is 86.1%. Turning to `COc1c(F)cc(-n2c(C(=O)N3CC(F)C3)cc3cccnc32)cc1F`, the growth is 95.1%. Regarding `N=C1/C(=C2\NC3C=CC=CC3S2)C(c2ccc(Cl)cc2)C2C(=O)N(c3ccccc3)C(=S)N12` (configuration not stated), the growth is 101%.

`COc1ccc(Cl)cc1Nc1nc(C(F)(F)F)ccc1C(=O)N/N=C/c1ccc(N(C)C)cc1`: the growth is 80.8%. Take `Cc1ccc(NC(=O)c2ccc(CN3CCN(C)CC3)cc2)cc1Nc1nccc(-c2cccnc2)n1`: the growth was 104%. Consider `C=C1C(=O)O[C@H]2[C@H]1CC/C(COC(=O)NCCCCNC(=O)OC/C1=C/CC[C@@]3(C)O[C@H]3[C@H]3OC(=O)C(=C)[C@@H]3CC1)=C\CC[C@@]1(C)O[C@@H]21`, for which the growth is 98.5%. With `C[C@@H]1O[C@@H](O[C@H]2[C@@H](OC(=O)[C@]34CCC(C)(C)C[C@H]3C3=CC[C@@H]5[C@@]6(C)C[C@H](O)[C@H](O[C@@H]7O[C@H](CO)[C@@H](O)[C@H](O)[C@H]7O)[C@@](C)(CO)[C@@H]6CC[C@@]5(C)[C@]3(C)C[C@H]4O)OC[C@@H](O)[C@@H]2O)[C@H](O)[C@H](O[C@@H]2OC[C@@H](O)[C@H](O[C@@H]3OC[C@](O)(CO)[C@H]3O[C@@H]3OC[C@@H](O)[C@H](O)[C@H]3O)[C@H]2O)[C@H]1O[C@@H]1OC[C@](O)(CO)[C@H]1O`, the growth was 56.4%. `NC(=O)c1c(NC(=O)/C=C/c2cccs2)sc2c1CCC(=O)C2`: the growth was 101%.

Consider `CC1=CC(C)(C)NC(=S)N1c1ccc(Cl)cc1`, for which the growth was 98.2%. As for `Cc1cc(N2CCCCC2)nc(NCc2cc(Nc3ccnc4cc(Cl)ccc34)ccc2F)n1`, the growth was -12.7% (active).

Turning to `CCCCCCCC/C=C\CCCCCCCCOc1ccccc1CC(=O)NCC[N+]1(C)CCOCC1`, the growth is 93.7%. `COc1nc2ccc(C)cc2cc1/C=[N+](\[O-])c1ccccc1`: the growth is 85.1%.
